# Key:
# [1] = test system: Human papillomavirus type 1a protein E7 (residues 44-93); assay: small molecules binding HPV E7 44-93 – biochemical, small-molecule microarray, residues 44-93, 635 nm fluorescence, primary screen (AID 1108); conditions: fluorescence 635 nm, higher = more signal;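 note: E7 fragment applied at 1 µg/mL in TBST for 1 h at 4 C; score combines spot fluorescence with its signal to noise ratio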
# [2] = hepatitis C replication reporter changes, two-sided – Huh7 cells, luciferase reporter, HCV replication inhibitor project, primary screen (AID 1109); conditions: Huh7 HCV replicon luciferase reporter, 48 h; higher = more signal;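 note: huh7 hepatoma cells harbouring a luciferase neomycin HCV replicon reporter; luciferase luminescence as measure of HCV replicon replication; test concentration not given here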
# [3] = target: Left-right determination factor 2 (Homo sapiens) (UniProt O00292); assay: small molecules binding LEFTY2 protein – biochemical, small-molecule microarray, 635 nm fluorescence scan, primary screen (AID 1110); conditions: higher = more signal
# [4] = target: Calmodulin-1 (Homo sapiens) (UniProt P0DP23); assay: small molecules binding calmodulin-1 with EGTA – biochemical, small-molecule microarray, Cy5-labelled CALM1, profiling panel (AID 1111); conditions: Cy5-CALM1 binding fluorescence, higher = more signal;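 note: labelled calmodulin applied in Tris saline Tween buffer holding calcium plus EGTA and DTT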
# [5] = target: Calmodulin-1 (Homo sapiens) (UniProt P0DP23); assay: small molecules binding Ca-loaded calmodulin-1 – biochemical, small-molecule microarray, Cy5-labelled CALM1, plus calcium, artefact control for SMM control-protein annotation, profiling panel (AID 1112); conditions: Cy5-CALM1 binding fluorescence, higher = more signal;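 note: score merges spot fluorescence with signal to noise from triplicate slides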
# [6] = probe aWnt5a binding to arrayed compounds – biochemical, biotinylated probe, 635/667 nm fluorescence, primary screen (AID 1113); conditions: small-molecule microarray, higher = more signal;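 note: score merges 667 nm fluorescence intensity with signal-to-noise per printed feature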
# [7] = probe aShh binding to arrayed compounds – biochemical, biotinylated probe, 635/667 nm fluorescence, primary screen (AID 1114); conditions: small-molecule microarray, higher = more signal;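 note: probe is biotin-labelled aShh protein from a stem cell growth factor screen; measures binding of labelled protein to compounds printed on the slide; score merges feature fluorescence at 667 nm with signal-to-noise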
# [8] = probe aNog binding to arrayed compounds – biochemical, biotinylated probe, 635/667 nm fluorescence, primary screen (AID 1115); conditions: small-molecule microarray, higher = more signal;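 note: probe is biotinylated aNog protein used at 0.15 µg/mL for 1 h at 4 C; z-score combines 667 nm fluorescence of each spot with its signal to noise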
# [9] = target: Torsin-1A-interacting protein 1 (Homo sapiens) (UniProt Q5JTV8); assay: compound microarray binding of lysate hLAP1 – cell lysate, small-molecule microarray, COS7 lysate, 635/667 nm fluorescence, primary screen (AID 1116); conditions: 635 nm fluorescence, higher = more signal
# [10] = target: Alpha-bungarotoxin (Bungarus multicinctus) (UniProt P60615); assay: compounds binding labelled alpha-BTX control protein – biochemical, small-molecule microarray, Alexa647 label, 635/667 nm fluorescence, artefact control for SMM control protein annotation, profiling panel (AID 1117); conditions: alpha-BTX-A647 binding fluorescence, higher = more signal
# Sequence of Alpha-bungarotoxin (Bungarus multicinctus) (P60615 whole entry, looked up): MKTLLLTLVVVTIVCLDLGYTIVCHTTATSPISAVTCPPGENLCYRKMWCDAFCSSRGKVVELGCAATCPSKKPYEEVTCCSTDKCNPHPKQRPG
# Sequence of Left-right determination factor 2 (Homo sapiens) (O00292 whole entry, looked up): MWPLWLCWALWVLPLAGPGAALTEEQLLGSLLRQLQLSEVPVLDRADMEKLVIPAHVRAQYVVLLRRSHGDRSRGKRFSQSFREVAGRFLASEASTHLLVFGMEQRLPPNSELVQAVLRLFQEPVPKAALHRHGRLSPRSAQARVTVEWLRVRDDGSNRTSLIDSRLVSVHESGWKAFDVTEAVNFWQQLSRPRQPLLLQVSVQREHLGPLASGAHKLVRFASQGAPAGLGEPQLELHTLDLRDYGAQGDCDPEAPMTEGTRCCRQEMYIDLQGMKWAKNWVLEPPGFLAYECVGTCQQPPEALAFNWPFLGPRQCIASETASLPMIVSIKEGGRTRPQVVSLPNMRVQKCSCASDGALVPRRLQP
# Sequence of Torsin-1A-interacting protein 1 (Homo sapiens) (Q5JTV8 whole entry, looked up): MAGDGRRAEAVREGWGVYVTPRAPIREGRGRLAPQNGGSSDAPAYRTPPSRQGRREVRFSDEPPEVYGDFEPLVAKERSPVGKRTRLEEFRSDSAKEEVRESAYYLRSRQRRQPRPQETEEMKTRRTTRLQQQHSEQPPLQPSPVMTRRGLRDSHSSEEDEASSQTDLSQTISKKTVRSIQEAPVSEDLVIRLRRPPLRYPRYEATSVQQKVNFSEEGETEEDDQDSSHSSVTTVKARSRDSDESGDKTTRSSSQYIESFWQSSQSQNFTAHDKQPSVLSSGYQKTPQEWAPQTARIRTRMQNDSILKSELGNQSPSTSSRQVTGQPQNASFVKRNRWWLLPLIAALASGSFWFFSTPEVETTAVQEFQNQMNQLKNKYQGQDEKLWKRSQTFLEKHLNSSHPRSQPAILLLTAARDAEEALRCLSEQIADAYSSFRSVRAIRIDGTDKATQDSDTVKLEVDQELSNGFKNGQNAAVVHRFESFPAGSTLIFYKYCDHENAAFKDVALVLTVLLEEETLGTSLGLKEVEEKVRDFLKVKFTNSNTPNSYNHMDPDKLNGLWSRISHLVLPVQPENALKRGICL
Structure (SMILES),composite z-score [1],z-score [2],composite z-score [3],composite z-score [4],composite z-score [5],composite z-score [6],composite z-score [7],composite z-score [8],composite z-score [9],composite z-score [10]
COCCCNC(=O)[C@@]1(CCS(=O)(=O)c2ccccc2)N=C(c2ccc(OCCCO)cc2)O[C@H]1c1ccccc1N=[N+]=[N-],1.48,-1.6,0.169,1.55,0.001,0.127,0.204,1.36,2.24,1.67
COc1cc2c(cc1O)C(c1cccs1)N(Cc1cccc(OC(F)(F)F)c1)CC2 (stereo not given),1.14,-1.75,0.0446,0.0759,-0.194,-0.0545,-0.0709,0.0953,0.0117,0.422
CCCCC(=C=CC[C@H](O)c1cccc(OCCO)c1)C[C@H](O)c1ccccn1,-0.146,-1.05,0.258,0.481,-0.784,-0.0239,-0.13,-0.23,0.0971,-0.0891
OB1C=CCC(CCc2ccccc2)O1 (stereo not given),-1.86,1.1,-0.32,-0.961,-0.455,-0.263,-0.117,-0.39,0.363,-0.725
CCOC(=O)C[C@H]1[C@H](OC(=O)c2ccc(-c3ccccc3)cc2)[C@@H](NC(=O)c2ccccc2)c2cc(OCCCO)ccc2N1C(=O)Cc1ccc(OC)cc1,-0.149,-1.41,0.199,0.594,0.534,-0.1,-0.147,-0.18,0.328,0.281
O=C1O[C@@H](c2ccccc2)[C@@H](c2ccccc2)N2[C@@H](c3ccc(OCCO)cc3)[C@]3(C(=O)Nc4ccc(C#CC5=CCCCC5)cc43)[C@@H](C(=O)N3CCCCCCC3)[C@H]12,1.45,-1.58,1.59,2.33,1.14,1.21,2.92,3.02,4.33,2.54
CCOC(=O)C1=CC[C@H]2C(=O)N(c3ccccc3)C(=O)[C@@H]12,1.51,-1.36,0.791,0.802,-0.513,0.027,-0.0793,1.15,1.14,0.203
O=C1O[C@@H](c2ccccc2)[C@@H](c2ccccc2)N2[C@@H](c3ccccc3OCCO)[C@]3(C(=O)Nc4ccc(C#CC5(O)CCCCCC5)cc43)[C@@H](C(=O)N3CCN(c4ncccn4)CC3)[C@H]12,1.38,-2.29,0.409,0.586,0.671,-0.0165,-0.0234,0.118,1.5,0.894
[N-]=[N+]=Nc1ccccc1C[C@]1(C(=O)N2CCCCC2)COC(c2ccc(OCCCO)cc2)=N1,1.44,-2.43,-0.241,1.35,0.234,0.117,-0.217,-0.673,1.03,0.465
Cc1ccc([C@H]2C(C(=O)O)=CCN2S(=O)(=O)c2ccc(C)cc2)cc1,0.964,-1.02,-0.441,0.659,0.261,-0.001,-0.0709,-0.333,1.54,0.705
CN1C(=O)C2C=CC(C(O)C=Cc3ccc([N+](=O)[O-])cc3)N(Nc3ccccc3)C2C1=O (stereo not given),1.31,0.599,0.407,0.447,-0.384,0.0182,0.207,-0.175,0.582,0.627
CN1CCC(CCCO)=CC1c1cccs1 (stereo not given),-1.03,-0.132,-0.0692,-0.949,-0.431,-0.176,-0.0474,-0.305,0.427,-0.0493
COc1ccc(CCNC(=O)[C@@]2(c3ccc([N+](=O)[O-])cc3)CC(=O)N(CC34CC5CC(CC(C5)C3)C4)[C@@H]2c2ccc(CO)cc2I)cc1,1.38,-3.41,0.261,0.408,-0.266,-0.0643,-0.312,0.769,0.757,0.962
COCC(=C=CC[C@H](O)c1ccccc1OCCO)CCO,0.0008,-0.266,-0.378,-0.0866,-0.037,-0.096,0.0723,0.509,1.34,0.804
C=CCN(Cc1ccccc1)C(=O)C(c1cccs1)N(C(=O)/C=C\C(=O)O)c1ccc(CCOCCO)cc1 (stereo not given),-0.774,0.386,-2.57,-0.722,0.665,-0.191,-0.138,-0.242,-0.678,-1.84
C=C(/C(=C/C[C@H](OC(C)=O)c1ccc(OCCO)cc1)c1cc(C(=O)OC)ccc1OC)C(C)C,1.16,-1.19,0.323,1.17,0.116,-0.0721,-0.2,0.775,1.2,0.179
O=C1OCCC/C=C\[C@H]2OC34C=CCN(c5ccc6ccccc6c5)C(=O)[C@H]3N(CCCCCO)C(=O)[C@@H]4C12 (stereo not given in full),-2.53,-0.57,-1.07,-0.381,-0.645,-0.28,0.0141,-0.0428,-1.28,-0.23

Structure (SMILES),composite z-score [1],z-score [2],composite z-score [3],composite z-score [4],composite z-score [5],composite z-score [6],composite z-score [7],composite z-score [8],composite z-score [9],composite z-score [10]
O[C@@H](Cc1ccccc1)[C@@H](/C=C/C1CC1)NCc1cccc(Cl)c1,-0.597,-4.47,-1.4,-0.863,-0.133,-0.197,-0.206,-0.402,-0.737,-0.801
C=C(CCCC)/C(=C/C[C@@H](OC(C)=O)c1ccccc1OCCO)c1cc(C(=O)OC)ccc1OC,0.129,-2.13,-0.346,-0.421,-0.798,-0.124,-0.0769,0.0459,-0.107,1.15
COC(=O)[C@@]1(Cc2ccc(OC)cc2)[C@H]2c3cc(C(=O)N(C)C)n(Cc4ccc(C(F)(F)F)nc4)c3C[C@H]2CN1C(=O)c1ccccc1,0.714,-0.657,-0.0595,0.705,0.199,0.17,0.413,0.18,1,-0.173
CC[C@@H]1C=C(C(=O)O)[C@H](c2ccc(C)cc2)N1S(=O)(=O)c1ccc(C)cc1,0.878,-0.315,-0.925,0.846,0.515,-0.096,0.0048,-0.126,0.24,0.671
Cc1ccc(/C=C/C=O)cc1,0.134,0.626,-0.419,0.619,-0.524,-0.213,-0.0146,-0.299,-0.0785,0.185
CC(C)[C@@H](C(=O)O)n1cc(C2(O)CCCCC2)nn1,0.875,-0.465,0.21,0.539,0.0141,-0.201,-0.0738,-0.0809,0.563,0.184
CC(C)C(=C=CC[C@H](O)c1ccc(CO)o1)CCO,1.21,-1.12,-0.0171,-0.26,-0.649,-0.15,-0.0793,-0.0827,0.843,0.963
C=CCC(OC(C)=O)[C@@H]1[C@@H](N(Cc2ccc(-c3ccccc3)cc2)C(=O)Cc2ccc(F)cc2)c2cc(OCCCO)ccc2N1C(=O)c1ccc2ccccc2c1 (stereo not given in full),0.0163,-0.381,-0.0251,-0.0052,0.28,-0.141,-0.221,-0.0632,0.402,-0.0517
[N-]=[N+]=Nc1ccccc1C[C@@]1(C(=O)N2CCCCC2)N=C(c2ccc(OCCCO)cc2)O[C@@H]1c1ccccc1N=[N+]=[N-],0.869,-2.71,-0.145,1.6,1.04,0.151,0.778,0.353,0.71,2.09
CO[C@H]1O[C@H](CO)[C@@H](OC(=O)Nc2ccc(Br)cc2)[C@@H]2OC(=O)[C@H](Cc3cccc(Br)c3)C/C=C/C[C@@H](Cc3cccc(Br)c3)C(=O)O[C@@H]12,-0.852,-3.26,-0.402,0.404,0.609,-0.12,-0.221,-0.1,-0.284,0.386
Cc1ccc(S(=O)(=O)N2C[C@@H](C(=O)O)[C@H](Sc3ccccc3)C[C@H]2c2ccccc2)cc1,1.14,-0.697,0.0026,1.61,-0.127,0.0775,0.0684,1.45,1.97,0.729
C=CCN1Cc2ccccc2[C@@H]2OC(c3ccc(OCCCO)cc3)=N[C@]2(CCS(=O)(=O)c2ccccc2)C1=O,1.33,-1.48,0.954,0.804,-0.321,-0.0009,0.377,0.714,1.58,1.42
O=C1OCCC=C[C@H]2OC34C=CCN(CCN5CCOCC5)C(=O)[C@H]3N(CCCCCO)C(=O)[C@@H]4C12 (stereo not given in full),0.57,0.305,-0.529,0.667,-0.836,-0.147,-0.237,-0.103,2.24,1.88
CCOC(=O)C[C@H]1[C@H](OC(=O)c2ccc(C(=O)c3ccccc3)cc2)[C@@H](NC(=O)Cc2ccc(OC)cc2)c2cc(OCCCO)ccc2N1C(=O)c1ccc2ccccc2n1,0.998,-0.873,0.816,0.985,0.336,-0.131,-0.0709,-0.526,0.566,0.738
CCOC(=O)C1=CC[C@@H](c2ccc(C(F)(F)F)cc2)N(S(=O)(=O)c2ccc(C)cc2)[C@H]1c1ccccc1,0.277,-1.1,0.221,2.08,0.55,0.201,0.109,1.43,1.51,1.56
C=CCNC(=O)[C@@H]1[C@H]2C(=O)O[C@H](c3ccccc3)[C@H](c3ccccc3)N2[C@H](c2ccc(OCCO)cc2)[C@@]12C(=O)N(C(=O)OCCOC)c1ccc(C#CCC(C(=O)OC)C(=O)OC)cc12,0.805,-1.5,0.969,1.61,0.105,-0.0302,0.199,0.804,1.03,1.26

# Source: PubChem BioAssay
